Legend:
Assay in all cases: PBM binding z-score (relative to random genomic background probes); higher = stronger binding; sequences stand for … in GC…GCGATTGACAGCGTAGAATGAAGG
[1] = tested on: FXR:RXRa (NR concentration 270 nM, RXRa partner concentration 90 nM)
Outline: (§1)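 Ligand-free nuclear receptor dimers were applied to custom Agilent 4×180K protein-binding microarrays whose double-stranded probes carried direct-repeat seeds, single-nucleotide variants, half-site ablations and random human genomic background sequences in 34-nt variable regions. Incubation lasted 1 h. Binding z-scores were computed against the random background probes from regression-normalized fluorescence.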

[2] = tested on: LXRa:RXRa (NR concentration 270 nM, RXRa partner concentration 90 nM)
Outline: as §1

[3] = tested on: LXRa homodimer (NR concentration 270 nM)
Outline: as §1

[4] = tested on: LXRb:RXRa (NR concentration 270 nM, RXRa partner concentration 90 nM)
Outline: as §1

[5] = tested on: LXRb homodimer (NR concentration 270 nM)
Outline: as §1

[6] = tested on: PPARa:RXRa (NR concentration 270 nM, RXRa partner concentration 90 nM)
Outline: as §1

[7] = tested on: PPARg:RXRa (NR concentration 180 nM, RXRa partner concentration 90 nM)
Outline: as §1

[8] = tested on: PPARg:RXRa 270nM:90nM, anti-RXR (NR concentration 270 nM, RXRa partner concentration 90 nM)
Outline: as §1

[9] = tested on: PPARg:RXRa 30nM:10nM, anti-RXR (NR concentration 30 nM, RXRa partner concentration 10 nM)
Outline: as §1

[10] = tested on: PPARg:RXRa 90nM:30nM, anti-RXR (NR concentration 90 nM, RXRa partner concentration 30 nM)
Outline: as §1

[11] = tested on: PPARg:RXRa DBDmut IVT, anti-RXR (DBD mutation: RXRa K156A/R161A, NR concentration 270 nM, RXRa partner concentration 90 nM)
Outline: as §1

[12] = tested on: PPARg:RXRa IVT, anti-PPARg (NR concentration 270 nM, RXRa partner concentration 90 nM)
Outline: as §1

[13] = tested on: PPARg DBDmut:RXRa IVT, anti-PPARg (DBD mutation: PPARg1 K132A/R137A, NR concentration 270 nM, RXRa partner concentration 90 nM)
Outline: as §1

[14] = tested on: PPARg DBDmut IVT, anti-PPARg (DBD mutation: PPARg1 K132A/R137A, NR concentration 270 nM)
Outline: as §1

[15] = tested on: PPARg homodimer (NR concentration 180 nM)
Outline: as §1

[16] = tested on: PXR:RXRa (NR concentration 270 nM, RXRa partner concentration 90 nM)
Outline: as §1

[17] = tested on: PXR homodimer (NR concentration 270 nM)
Outline: as §1

[18] = tested on: RARa:RXR (NR concentration 270 nM, RXRa partner concentration 90 nM)
Outline: as §1

[19] = tested on: RARa homodimer (NR concentration 270 nM)
Outline: as §1

[20] = tested on: RARb:RXRa (NR concentration 270 nM, RXRa partner concentration 90 nM)
Outline: as §1

Sequence | PBM binding z-score [1] | PBM binding z-score [2] | PBM binding z-score [3] | PBM binding z-score [4] | PBM binding z-score [5] | PBM binding z-score [6] | PBM binding z-score [7] | PBM binding z-score [8] | PBM binding z-score [9] | PBM binding z-score [10] | PBM binding z-score [11] | PBM binding z-score [12] | PBM binding z-score [13] | PBM binding z-score [14] | PBM binding z-score [15] | PBM binding z-score [16] | PBM binding z-score [17] | PBM binding z-score [18] | PBM binding z-score [19] | PBM binding z-score [20]
GCACATAGGTAATACAAGGTGAAAGTCCGATTGT | 0.681 | 2.96 | 0.0603 | 0.767 | -0.39 | 1.47 | 0.894 | 0.539 | 0.253 | 0.343 | 0.57 | 1.1 | 0.738 | 0.527 | 0.516 | 0.612 | -0.214 | 1.59 | 0.568 | 0.552
TTACCAGGGTGAAGGTCGTTGATCCCTCTGTAGA | 1.98 | 1.73 | -0.022 | 1.44 | -0.184 | 3.62 | 6.75 | 6.39 | 4.84 | 6.33 | 1.33 | 3.97 | 0.161 | -0.0741 | 1.08 | 1.6 | 0.104 | 1.86 | -0.0972 | 1.69
TCTTGTAGCTCAGCAGGTTAAGAAAGCTGGCCAA | -0.369 | -0.138 | -0.851 | -0.1 | -0.79 | 0.495 | -0.935 | 0.729 | 1.58 | 1.27 | 0.777 | -0.372 | -0.853 | -0.876 | -0.753 | -0.26 | -0.524 | -0.108 | -1.11 | -0.157
ACTATTAGTCGAGACGAGGGCAACCGATAGGTTG | -0.123 | -0.246 | -0.369 | -0.122 | -0.111 | 0.186 | 0.668 | 0.119 | 0.0913 | 0.381 | -0.021 | 0.553 | 0.32 | -0.276 | 0.0526 | 0.376 | 0.101 | 0.238 | -0.112 | 0.812
GCTGCTAGGTCTACTGATGGTCAGCTAAAGCTCG | -0.686 | -0.0634 | -0.277 | -0.896 | -0.887 | -0.691 | -0.539 | -0.623 | -0.649 | -0.834 | 0.214 | -0.311 | -1.02 | -1.38 | -1.15 | -0.901 | -1.2 | -0.701 | -0.754 | -0.132
TCTAGTTGGTCACGGAGGTCACACAAGACGGGTA | 3.16 | 3.39 | 2.41 | 3.46 | 0.597 | 3.99 | 3.49 | 4.05 | 3.51 | 3.75 | 2.31 | 4.34 | 0.505 | 0.71 | 2.71 | 4.55 | 1.16 | 4.17 | 1.37 | 3.87
CCTAGTTGGTCAGGAGGACACACACCGGATATGA | 0.321 | 0.0708 | 0.61 | 0.0444 | 0.0185 | 0.000867 | 1.08 | 0.072 | -0.0757 | -0.0104 | 0.664 | 1.14 | -0.182 | 0.142 | 0.859 | -0.126 | 0.473 | 0.228 | 1.7 | 1.4
GCATATAGGTAATAGAAGGTGAAAGTCCGATTGT | 0.555 | 1.95 | 0.235 | 0.582 | -0.597 | 1.78 | 1.24 | 1.35 | 0.321 | 0.9 | 3.98 | 3.21 | 0.445 | 0.104 | 0.675 | 0.246 | 0.153 | 0.961 | 0.689 | 0.402
TGTCAAAGTTCAACGGTAACGTAAGTATCCACAC | 6.73 | 5.85 | 4.19 | 3.92 | 1.33 | 5.05 | 8.27 | 7.38 | 5.3 | 6.83 | 0.0114 | 4.34 | 1.07 | 1.67 | 3.02 | 4.77 | 3.78 | 4.08 | 1.62 | 5.03
TCTCGTTGGTCAAAGGTCACACACTCGAAATGCG | 6.33 | 5.68 | 4.45 | 5.88 | 2.23 | 6.57 | 9.51 | 8.55 | 7.87 | 9.27 | 2.72 | 5.29 | 0.705 | 2.09 | 5.26 | 5.86 | 2.2 | 7.31 | 3.39 | 5.27
ATCGAAAGGTCGAGGTGAGTACAGAGAAAGGGAA | 4.22 | 3.51 | 0.276 | 2.53 | 0.653 | 4.64 | 3.5 | 3.96 | 1.38 | 2.61 | 0.64 | 2.65 | 1.01 | 0.9 | 1.64 | 3.27 | 0.251 | 3.11 | 1.29 | 4.14
GATCCAGGGTCAAGGCCAGAGTACGCGTATTGAT | 6.77 | 4.23 | -0.34 | 3.91 | -0.536 | 5.78 | 5.86 | 5.78 | 2.2 | 4.41 | 2.29 | 3.75 | 0.299 | 0.301 | 2.21 | 4.33 | 0.0901 | 5.29 | 0.437 | 4.49
GCTAGTTGGTCAGTAAAAGGTCACACATCGGTCG | 3.3 | 4.12 | 4.59 | 4.13 | 0.936 | 4.23 | 2.71 | 4.56 | 2.08 | 3.74 | 1.75 | 2.98 | 0.0513 | 0.435 | 4.49 | 4.7 | 1.49 | 5.23 | 2.58 | 4.26
ATCGAAAGGTCGAAGGTGAGTTTACCCACCCGAA | 4.75 | 3.73 | 0.479 | 2.89 | 0.226 | 4.78 | 4.38 | 4.6 | 2.08 | 3.81 | 0.357 | 2.21 | 0.513 | 0.511 | 1.48 | 4.03 | 1.02 | 4.05 | 0.0951 | 3.85

Reference: the supplement of paper PMC6555819
